# Data reported in PubChem BioAssay (EPA / NIEHS).
# Calls of active or inactive are those of the source. Rule for the calls: active = hit-call score of the fitted dose curve at least 0.9, where 1 is the maximum; inactive = score below 0.9.
# Read-out: Monokine induced gamma interferon (MIG), CXCL9 (gene 4283)
# Test: BSK_3C_MIG: BioMAP Diversity Plus: 3C Assay for Monokine induced gamma interferon (MIG) Biomarker Activity (AID 2283021);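 for AC50: MIG protein level measured by immunoassay in the treated endothelial cultures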
# Details: primary human endothelial cells (HUVEC); actives raise or lower the signal
# Protocol: BSK_3C is a cell-based, multiplexed-readout assay that uses umbilical vein endothelium, a human vascular primary cell, with measurements taken at 24 hours after chemical dosing in a 96-well plate.BSK_3C_MIG is an assay component measured in the BSK_3C assay. It measures MIG antibody related to regulation of gene expression using ELISA technology.Data from the assay component BSK_3C_MIG was analyzed into 1 assay endpoint. This assay endpoint, BSK_3C_MIG, was analyzed with bidirectional fitting relative to DMSO as the negative control and baseline of activity. Using a type of binding reporter, gain or loss-of-signal activity can be used to understand changes in the signaling as they relate to the gene CXCL9. Furthermore, this assay endpoint can be referred to as a primary readout, because this assay has produced multiple assay endpoints where this one serves a signaling function. To generalize the intended target to other relatable targets, this assay endpoint is annotated to the cytokine intended target family, where the subfamily is chemotactic factor.
# The levels of cell surface (or secreted, indicated by the prefix "s") biomarker endpoints were measured by ELISA. Overt cytotoxicity to cells in confluent adherent cultures (all systems other than the BT system) was assessed by measuring total protein levels using sulforhodamine B (SRB) staining in parallel cultures at the time of biomarker measurements, indicated as SRB endpoints. For proliferation assays for adherent cell types, individual cell types are cultured at sub-confluence and relative cell numbers quantified by SRB staining at time points optimized for each system (48 h: 3C and CASM3C systems; 72 h: BT and HDF3CGF systems; 96 h: SAg system). SRB was performed by staining cells with 0.1% SRB after fixation with 10% TCA and reading wells at 560 nm.Viability and proliferation of PBMC (T cells) was quantified by Alamar Blue reduction for the SAg and BT systems. For PBMC viability (referred to as PBMC Cytotoxicity within the assay endpoint names), cells were plated (75,000/well in a 96-well plate) and then chemical samples added for 1 h before addition of activators, SEB and TSST-1 (20 ng/mL final concentration each). Cells were incubated for 90 h. Then, Alamar Blue (20 uL/well) (Invitrogen, Cat DAL1100) was added for 6 h, and the plates were read with a fluorescence microplate reader at 546/580 nm (excitation/emission). For PBMC proliferation, cells were plated and activated as above but incubated for only 16 h prior to addition of Alamar Blue. Plates were read after 6 h.
Structure (SMILES),AC50,outcome
Oc1ccc(Cl)cc1Cc1ccccc1,36.8 µM (active) [middle of 7 runs],–
CCOCN(C(=O)CCl)c1c(C)cccc1CC,–,inactive
OCCOc1ccccc1,–,inactive
COc1cc(OC)nc(NC(=O)NS(=O)(=O)c2cc(NC=O)ccc2C(=O)N(C)C)n1,–,inactive
N#Cc1c(Cl)c(Cl)c(Cl)c(C#N)c1Cl,2.06 µM (active),–
COC(=O)c1ccccc1S(=O)(=O)NC(=O)Nc1nc(C)nc(OC)n1,–,inactive
CCN(CC)C(=O)SCc1ccc(Cl)cc1,–,inactive
O=C(O)COc1ccc(Cl)cc1Cl,–,inactive
Oc1cc(Cl)ccc1Oc1ccc(Cl)cc1Cl,32.6 µM (active) [middle of 4 runs],–
CNC(=O)/C=C(\C)OP(=O)(OC)OC,–,inactive
CCC(C)(C)C(=O)OC1=C(c2ccc(Cl)cc2Cl)C(=O)OC12CCCCC2,35.2 µM (active),–
CNC(=O)CSP(=S)(OC)OC,–,inactive
O=C(Nc1ccccc1)Nc1cnns1,–,inactive
COC(=O)c1ccccc1CS(=O)(=O)NC(=O)Nc1nc(OC)cc(OC)n1,–,inactive
CCOC1Oc2ccc(OS(C)(=O)=O)cc2C1(C)C (stereo not given),–,inactive
[2H]C1([2H])[n+]2ccccc2-c2cccc[n+]2C1([2H])[2H],–,inactive
CCS(=O)(=O)c1cccnc1S(=O)(=O)NC(=O)Nc1nc(OC)cc(OC)n1,–,inactive
O=C(O)C(F)(F)C(F)(F)C(F)(F)C(F)(F)C(F)(F)C(F)(F)C(F)(F)F,–,inactive
CCC(C)Nc1c([N+](=O)[O-])cc(C(C)(C)C)cc1[N+](=O)[O-] (stereo not given),–,inactive
CCCN(CCC)c1c([N+](=O)[O-])cc(C(F)(F)F)cc1[N+](=O)[O-],–,inactive

Structure (SMILES),AC50,outcome
O=[N+]([O-])c1c(Cl)c(Cl)c(Cl)c(Cl)c1Cl,–,inactive
CC1(C)C(C=C(Cl)Cl)C1C(=O)OC(C#N)c1ccc(F)c(Oc2ccccc2)c1 (stereo not given),–,inactive
CC(C)N(C(=O)COc1nnc(C(F)(F)F)s1)c1ccc(F)cc1,–,inactive
CC(C)(C)C(O)C(Oc1ccc(Cl)cc1)n1cncn1 (stereo not given),–,inactive
CC1(c2ccc(Oc3ccccc3)cc2)OC(=O)N(Nc2ccccc2)C1=O (stereo not given),32.3 µM (active),–
CN1CSC(=S)N(C)C1,–,inactive
O=S(=O)(O)C(F)(F)C(F)(F)C(F)(F)C(F)(F)C(F)(F)C(F)(F)C(F)(F)C(F)(F)F,–,inactive
Cc1cc(C)nc(NC(=O)NS(=O)(=O)c2ccccc2C(=O)OC2COC2)n1,–,inactive
O=C(NC(=O)c1c(F)cccc1F)Nc1ccc(OC(F)(F)C(F)OC(F)(F)F)c(Cl)c1 (stereo not given),–,inactive
ClC1C(Cl)C(Cl)C(Cl)C(Cl)C1Cl (stereo not given),–,inactive
COP(=S)(OC)Oc1ccc([N+](=O)[O-])cc1,–,inactive
Cc1[nH]c(=O)n(C(C)(C)C)c(=O)c1Cl,–,inactive
CCCN(CCOc1c(Cl)cc(Cl)cc1Cl)C(=O)n1ccnc1,–,inactive
CC[C@H](C)[C@H]1O[C@]2(C=C[C@@H]1C)C[C@@H]1C[C@@H](C/C=C(\C)[C@@H](O[C@H]3C[C@H](OC)[C@@H](O[C@H]4C[C@H](OC)[C@@H](O)[C@H](C)O4)[C@H](C)O3)[C@@H](C)/C=C/C=C3\CO[C@@H]4[C@H](O)C(C)=C[C@@H](C(=O)O1)[C@]34O)O2 (tested in a mixture with another compound),12.1 µM (active),–
COP(=O)(OC)OC=C(Cl)Cl,–,inactive
CNC(=O)Oc1ccccc1OC(C)C,–,inactive
COc1nn(CSP(=S)(OC)OC)c(=O)s1,–,inactive
O=C(O)CCCOc1ccc(Cl)cc1Cl,–,inactive
O=[N+]([O-])/N=C1\NCCN1Cc1ccc(Cl)nc1,–,inactive
COP(=S)(OC)Oc1ccc(SC)c(C)c1,–,inactive
